According to PubChem BioAssay AID633 (Emory University Molecular Libraries Screening Center, 2007):
Hit rate of the full screen: of about 86,000 compounds, about 1,100 (1.3%) were called active. This is one part of a sample in which actives are shown more often than they occur. Unmarked numbers belong to inactive results.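 How the source made its calls: active means compounds whose percent inhibition of the receptor-coactivator binding signal exceeds about 50% in the single-dose screen (limit read from the data); inactive means the rest.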

What follows are compounds tested against Estrogen receptor beta (Homo sapiens) (UniProt Q92731) (assay: inhibitors of ERβ-SRC1 coactivator interaction, primary screen, biochemical, TR-FRET, ERβ LBD, SRC-1 peptide (AID 633;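 further: 0% = receptor plus peptide wells without compound and 100% = peptide-only wells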)). Conditions: TR-FRET ER-beta LBD / SRC1-Cy5 peptide binding; at 25.6 µM; hits give high values; receptor agonist-loaded with 1 µM estradiol.
Chain of Estrogen receptor beta (Homo sapiens) (Q92731 whole entry, looked up, the tested form may be a part): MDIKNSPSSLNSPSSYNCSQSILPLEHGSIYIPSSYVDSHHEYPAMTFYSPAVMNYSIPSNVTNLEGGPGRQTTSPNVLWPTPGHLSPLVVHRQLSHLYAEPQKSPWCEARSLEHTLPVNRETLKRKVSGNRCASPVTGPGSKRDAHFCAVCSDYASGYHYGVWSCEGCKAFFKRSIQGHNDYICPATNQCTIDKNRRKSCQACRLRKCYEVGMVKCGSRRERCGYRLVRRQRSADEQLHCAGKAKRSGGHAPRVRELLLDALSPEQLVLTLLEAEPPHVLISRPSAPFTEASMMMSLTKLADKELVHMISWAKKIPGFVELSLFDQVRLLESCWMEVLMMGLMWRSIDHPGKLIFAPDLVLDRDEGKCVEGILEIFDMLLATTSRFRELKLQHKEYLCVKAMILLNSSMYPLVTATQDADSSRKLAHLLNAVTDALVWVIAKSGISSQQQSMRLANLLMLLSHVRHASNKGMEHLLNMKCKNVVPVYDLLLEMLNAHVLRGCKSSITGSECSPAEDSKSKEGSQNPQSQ
For `O=C(NCCOc1ccccc1)c1ccccc1`, the inhibition was 7.95%.
`COc1ccc(N2C(=O)C3CCCN3C2c2cccc(OC)c2)cc1` (centres undefined) was tested, and the inhibition was -7%.
For `Cn1ccs/c1=N\S(=O)(=O)c1ccc(C(C)(C)C)cc1`, the inhibition was 0.33%.
In the case of `N#CC1=C(N)Oc2c(sc3ccccc23)C1c1ccco1` (centres undefined), the inhibition was 51.7% [fluorescence artefact?] (active).
`O=C(Nc1nnc(SCc2c(Cl)cccc2Cl)s1)C1CCCO1` (centres undefined) showed an inhibition of -1.99%.
`O=C(NCCCCCCNC(=O)NCc1ccco1)NCc1ccco1` showed an inhibition of -27.9%.
`O=C(COC(=O)C12CC3CC(CC(C3)C1)C2)NCc1ccco1` was tested, and the inhibition was 13.8%.
For `Cc1nc2ccc(C(=O)N3CCN(c4ccccc4)CC3)cc2s1`, the inhibition was -22%.
`O=C(NC1CCCC1)C(c1ccccn1)N(C(=O)c1csnn1)C1CCCC1` (centres undefined) showed an inhibition of 3.18%.
In the case of `COc1ccc(Cc2nnc(NC(=O)Cc3cccs3)s2)cc1`, the inhibition was 92% (active).
Work on `CCCc1nc2oc3c(OCC)ncnc3c2c2c1COC(C)(C)C2` yielded an inhibition of 2.61%.
Work on `CCOc1cc2[nH]c(=S)n(CCN3CCCCC3C)c(=O)c2cc1OCC` (centres undefined) yielded an inhibition of -0.24%.
With `Brc1ccc(-c2nnc(-c3ccccc3)o2)o1` the inhibition was 60.6% [fluorescence artefact?] (active).
Compound `Cn1c(C(=O)OC(C(=O)NC2CCCCC2)c2ccccn2)cc2sccc21` (centres undefined) has an inhibition of -0.81%.
In the case of `Cc1cc2nc(SCCN3CCOCC3)[nH]c2cc1C`, the inhibition was -13.7%.
For `COC(=O)c1cccc(N(C(=O)c2ccco2)C(C(=O)NC2CCCC2)c2ccco2)c1` (centres undefined), the inhibition was -14.4%.
In the case of `O=C(NCC(=O)N(Cc1cccs1)C(C(=O)NC1CCCCC1)c1ccco1)c1cccs1` (centres undefined), the inhibition was 6.36%.
For `COc1ccc2[nH]c3ccc(OC)cc3c2c1`, the inhibition was 1.96%.
`Cc1ccc2[nH]c(=O)c(-c3nc4c(C)cccn4c3NCc3ccco3)cc2c1` was tested, and the inhibition was 56.9% [fluorescence artefact?] (active).
For `COC(=O)c1ccc(NC(=O)CSc2nnc(-c3ccncc3)n2C)cc1`, the inhibition was -13.7%.
In the case of `Oc1c(Cl)cc(Cl)c(Cl)c1Cc1c(O)c(Cl)cc(Cl)c1Cl`, the inhibition was 94.6% [fluorescence artefact?] (active).
For `CC(C)c1nc2ccc(C(=O)O)cc2[nH]1`, the inhibition was 14.7%.
Work on `CCN1CCc2c(C#N)c(NCc3ccccc3)nc(NCCO)c2C1` yielded an inhibition of -0.53%.
`C=CCNC(=O)CSc1nc2sc(C)c(C)c2c(=O)[nH]1` was tested, and the inhibition was 6.38%.
